Assay results published in PubChem BioAssay (NCI).
Compounds without any hit were thinned out: in the full panel of roughly 83,000, 20% have a hit.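 Single-dose data. Exposure time 48 hours. Values below 10 considered active.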 The source made the active and inactive calls.

What follows are compounds tested on OVCAR-5 ovarian (assay: NCI-60 one-dose screen, 48 h (100 = growth as untreated, 0 = no growth, -100 = all killed)). Details: 10 µM unless noted.

Question: With O=c1[nH]c2c(s1)CCCC2CN1CCCCC1 (stereo not drawn) as the compound, how does the growth read?
Answer: Its growth is 89.2% (inactive).

Question: How did the growth turn out when O=C(N/N=C/c1cccc(O)c1)c1ccccc1Nc1cccc(C(F)(F)F)c1 was run?
Answer: Its growth is 92.3% (inactive).

Question: With COc1cc2nc(-c3ccc(C#N)cc3)[nH]c(=O)c2cc1OC as the compound, how does the growth read?
Answer: The growth was 102% (inactive).

Question: With O=C(Nc1ccccc1)Oc1ccccc1-c1ccccc1 as the compound, how does the growth read?
Answer: Its growth is 90.5% (inactive).

Question: O=C1Nc2c(ccc(Cl)c2Cl)/C1=C/c1ccccn1 was tested. Which growth did it give?
Answer: Its growth is 85.1% (inactive).

Question: With COc1cc2nnn3c4ncccc4c(N=O)c3c2cc1OC as the compound, how does the growth read?
Answer: Its growth is 102% (inactive).

Question: With C(=N\Nc1ncc(-c2cc3cc4c(cc3o2)OCO4)s1)/c1c[nH]c2ccccc12 as the compound, how does the growth read?
Answer: Its growth is 9.56% (active).

Question: With C1=C2CNCC3=Cc4ccc5ccccc5c4OC23Oc2c1ccc1ccccc21 as the compound, how does the growth read?
Answer: Its growth is 70% (inactive).

Question: For Nc1cc(N)c2cccnc2c1O, which growth is on record?
Answer: Its growth is 96% (inactive).

Question: With CC1=NNC(=O)C1CCC(=O)N/N=C(\C)c1ccc2ccccc2c1 (stereo not drawn) as the compound, how does the growth read?
Answer: Its growth is 77.2% (inactive).

Question: How did the growth turn out when COc1ccc(CNC(=O)COc2ccc(/C=N/Nc3nc4ccccc4s3)cc2)cc1 was run?
Answer: The growth was 66.9% (inactive).

Question: For CCCN=C(N)c1ccc(NC(=O)c2ccc(C(=O)Nc3ccc(C(N)=NCCC)cc3)cc2)cc1, which growth is on record?
Answer: The growth was 94.8% (inactive).

Question: For BrC(Br)(Br)c1cnc2ccccc2n1, which growth is on record?
Answer: The growth was 60.3% (inactive).

Question: O=C1/C(=C\c2cn(Cc3ccccc3)c3ccc(Br)cc23)c2ccccc2N1c1c(Cl)cccc1Cl was tested. Which growth did it give?
Answer: The growth was 99% (inactive).

Question: COc1ccc(-n2cc(-c3cc(OC)c(OC)c(OC)c3)n(C(C)=O)c2=O)cc1 was tested. Which growth did it give?
Answer: Its growth is 78.3% (inactive).

Question: For O=C(N/N=C/c1ccc(O)c(O)c1)c1sc2ccccc2c1Cl, which growth is on record?
Answer: The growth was 100% (inactive).

Question: With COc1ccc(OC)c(/C=C/[C@H]2O[C@@H](C)[C@H](O)[C@@H]2O)c1 as the compound, how does the growth read?
Answer: The growth was 112% (inactive).

Question: Cn1ncc2c(Nc3ccccc3Cl)nc(Cl)nc21 was tested. Which growth did it give?
Answer: The growth was 96.4% (inactive).

Question: Which growth does the source give for CCN(CCNc1cc(OC)cc2cccnc12)CCc1ccccc1 here?
Answer: The growth was 93.9% (inactive).

Question: How did the growth turn out when CCCC/C(=N\N=C(N)N)c1ccc(F)cc1 was run?
Answer: Its growth is 50.5% (inactive).

Question: With O=S(=O)(c1ccc(N/N=C\c2ccccc2)cc1)c1ccc(N/N=C/c2ccccc2)cc1 as the compound, how does the growth read?
Answer: The growth was 84.7% (inactive).

Question: With CCOC(=O)C1=C(C)NC(C)=C(C(=O)OCC)C1c1cc(Br)c(O)c(OC)c1 as the compound, how does the growth read?
Answer: Its growth is 66.7% (inactive).

Question: For CS(=O)(=O)OCCN(CCOS(C)(=O)=O)c1ccc(/C=N/Nc2ccc([N+](=O)[O-])cc2[N+](=O)[O-])cc1, which growth is on record?
Answer: Its growth is 97.8% (inactive).

Question: Which growth does the source give for COc1nccnn1 here?
Answer: Its growth is 101% (inactive).

Question: Which growth does the source give for COC(=O)C1NC(=S)N(c2ccc(Cl)cc2)C1/C=C/c1ccccc1 (stereo not drawn) here?
Answer: Its growth is 99.8% (inactive).

Question: How did the growth turn out when COc1cc(CCNc2nc3cc(N)cc(N)c3nc2-c2ccccc2)cc(OC)c1 was run?
Answer: The growth was 13.4% (inactive).

Question: O=C(O)/C=C\C(=O)N1C/C(=C\c2ccccc2Cl)C(=O)/C(=C/c2ccccc2Cl)C1 was tested. Which growth did it give?
Answer: Its growth is 2.41% (active).

Question: How did the growth turn out when O=C1/C(=C/c2ccc(O)cc2)COc2ccc(-c3ccccc3)cc21 was run?
Answer: Its growth is 102% (inactive).

Question: How did the growth turn out when Cc1[nH]n(-c2cccc(Cl)c2)c(=O)c1/C=C1\C=Nc2ccc(Br)cc21 was run?
Answer: The growth was 30.5% (inactive).

Question: For CO[C@@H]1[C@H](N(C)C(=O)c2ccccc2)C[C@@H]2O[C@]1(C)n1c3ccccc3c3c4c(c5c6ccccc6n2c5c31)C(=O)NC4=O, which growth is on record?
Answer: The growth was 57% (inactive).

Question: Cc1cc2cc3cc(C)c(N)cc3[n+](C)c2cc1N was tested. Which growth did it give?
Answer: Its growth is 46.2% (inactive).

Question: Which growth does the source give for CNC(=O)Nc1ccc(-c2nc(N3CCOCC3)nc3c2cnn3C2CCOCC2)cc1 here?
Answer: Its growth is 1.59% (active).

Question: How did the growth turn out when COc1ccc(/C=N/NC(=O)c2cccc3cc[nH]c23)cc1O was run?
Answer: Its growth is 87.8% (inactive).

Question: With NC(=S)N/N=C(/c1ccccc1)c1ccccc1N as the compound, how does the growth read?
Answer: The growth was 94.8% (inactive).

Question: CCCOc1nc(SCCC)nc2c1cnn2-c1ccccc1 was tested. Which growth did it give?
Answer: Its growth is 89.2% (inactive).

Question: COc1ccc(-c2cnnc3c(-c4cccc(C(F)(F)F)c4)cnn23)cc1 was tested. Which growth did it give?
Answer: The growth was 81% (inactive).

Question: With COc1ccc(C2CC(n3nnnc3-c3ccccc3)=NN2)cc1 (stereo not drawn) as the compound, how does the growth read?
Answer: The growth was 66.4% (inactive).

Question: Which growth does the source give for O=C1Nc2ccccc2/C1=C\c1cccc(/C=C2/C(=O)Nc3ccccc32)n1 here?
Answer: The growth was -69.5% (active).
